Experiment [1] is described as follows: reducers of endogenous Her2 protein level, primary screen, SKBR3 breast tumor cells, AlphaScreen, ATP viability (AID 461).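 For Her2 level: lower value means less Her2 protein in the cells.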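 For viability: percent of carrier control wells set as 100% viability.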 The note with it: 18-24 h, measured here: SKBR3 viability, ATP luminescence, at 10 µM. (In general: Bead proximity is the source of the signal in Alpha formats.)
In experiment [2] the target is Receptor tyrosine-protein kinase erbB-2 (Homo sapiens) (UniProt P04626). Described as above. The note with it: 18-24 h, at 10 µM, stronger effect = lower value.
Sequence of Receptor tyrosine-protein kinase erbB-2 (Homo sapiens) (P04626 whole entry, looked up): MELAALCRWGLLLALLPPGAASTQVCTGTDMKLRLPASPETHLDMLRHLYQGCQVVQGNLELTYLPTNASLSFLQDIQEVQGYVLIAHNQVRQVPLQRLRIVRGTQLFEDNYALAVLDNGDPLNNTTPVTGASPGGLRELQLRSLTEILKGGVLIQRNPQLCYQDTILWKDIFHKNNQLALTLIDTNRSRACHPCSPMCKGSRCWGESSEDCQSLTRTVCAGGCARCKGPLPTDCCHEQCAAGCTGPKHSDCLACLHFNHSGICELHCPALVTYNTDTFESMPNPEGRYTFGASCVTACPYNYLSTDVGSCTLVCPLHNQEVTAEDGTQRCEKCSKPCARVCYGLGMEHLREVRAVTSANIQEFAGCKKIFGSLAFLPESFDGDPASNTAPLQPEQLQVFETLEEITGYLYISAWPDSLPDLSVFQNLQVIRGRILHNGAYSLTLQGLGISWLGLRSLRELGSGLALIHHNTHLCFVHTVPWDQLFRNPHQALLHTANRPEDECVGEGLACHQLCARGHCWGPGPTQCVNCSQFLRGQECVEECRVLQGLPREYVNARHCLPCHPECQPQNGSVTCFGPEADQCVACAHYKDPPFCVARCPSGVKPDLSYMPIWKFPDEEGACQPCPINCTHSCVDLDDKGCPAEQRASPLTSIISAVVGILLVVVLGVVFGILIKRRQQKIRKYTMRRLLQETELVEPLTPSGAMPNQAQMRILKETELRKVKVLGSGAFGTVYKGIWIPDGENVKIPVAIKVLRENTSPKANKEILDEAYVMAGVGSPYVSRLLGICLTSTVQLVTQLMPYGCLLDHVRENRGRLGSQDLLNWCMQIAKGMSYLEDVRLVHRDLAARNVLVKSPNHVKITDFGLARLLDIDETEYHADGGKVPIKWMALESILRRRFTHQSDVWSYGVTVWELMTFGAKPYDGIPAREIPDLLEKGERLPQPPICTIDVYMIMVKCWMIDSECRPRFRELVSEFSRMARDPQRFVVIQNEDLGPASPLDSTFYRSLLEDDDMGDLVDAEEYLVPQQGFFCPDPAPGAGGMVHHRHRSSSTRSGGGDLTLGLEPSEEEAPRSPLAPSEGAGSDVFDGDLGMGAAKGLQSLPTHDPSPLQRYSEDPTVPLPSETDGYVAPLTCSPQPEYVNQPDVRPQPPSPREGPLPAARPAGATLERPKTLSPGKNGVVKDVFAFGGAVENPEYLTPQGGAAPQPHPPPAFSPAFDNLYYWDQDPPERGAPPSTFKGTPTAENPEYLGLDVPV
Experiment [3] is described as follows: SK-BR-3 cell growth inhibitors, pilot screen, 24 h, human (AID 572;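 active = viability at or below 10% of carrier control in both of two separate runs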;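 note: compound exposure lasted between 18 and 24 h rather than exactly 24 h; 100% = carrier-treated control wells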). As to conditions: SK-BR-3 viability, CellTiter-Glo luminescence, at 10 µM, stronger effect = lower value. A general note: Cellular ATP, detected with luciferase, serves as a proxy for viable cell number.
Experiment [4] can be described thus: HUVEC growth inhibition – cell-based, human, primary screen (AID 575;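 active = viability at or below 30% in both replicate assays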;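 note: 100% = median of untreated cell wells with 0.1% DMSO on each plate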). As to conditions: HUVEC proliferation, CellTiter-Glo luminescence, 72 h; at 10 µM; stronger effect = lower value.
Experiment [5] in a line: growth inhibitors of H69AR lung tumor, primary screen, human, duplicate replicates (AID 580;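 active = viability at or under a set limit in both replicates, limit being median viability minus 3 SD, cut at about 48% in these data, passing the limit was not always enough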;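 note: 100% = mean luminescence of untreated wells and 0% = no signal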). The note with it: H69AR lung tumor cells viability, ATP luminescence, 72 h; at 10 µM; stronger effect = lower value.
Experiment [6] is described as follows: reversal of MRP1-mediated doxorubicin resistance, pilot screen, H69AR cells, doxorubicin co-treatment (AID 601;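 active = viability loss from added drug above about 55%, and viability with drug at most 40%, in both replicates, limit read from the data, passing the limit was not always enough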). As to conditions: CellTiter-Glo, 72 h, at 10 µM; for differential viability (reversal): stronger effect = higher value.
Experiment [7] can be described thus: 384-well plate pilot, post-Golgi transport modulator project, inhibition of yeast transport mutant growth (AID 636; in the data active = inhibition above about 31%). As to conditions: absorbance 615 nm, about 18 h, stronger effect = higher value.
Experiment [8] in a line: growth suppression of yeast trafficking mutant, preliminary HTS, modulators of trafficking downstream of Golgi apparatus project, 1536-format plate, OD 615 nm (AID 637; in the data active = inhibition above about 30%). As to conditions: yeast transport mutant growth, absorbance 615 nm, 18 h; stronger effect = higher value.
Experiment [9] is described as follows: OD615 S. cerevisiae growth inhibition, permissive medium, pilot counter-assay, permissive growth control for S. cerevisiae lifespan shortening project (AID 705;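 active = growth inhibition above 25% in both replicates, a cutoff set 3 SD above the mean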). The note with it: OD615, 24 h, at 10 µM, stronger effect = higher value.
Experiment [10] can be described thus: Restrictive medium S. cerevisiae growth inhibition, OD615, pilot screen of yeast lifespan reduction project, restrictive growth control (AID 706;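 active = growth inhibition above a set limit, 3 SD over mean compound inhibition, in both replicates, cut at about 43% in these data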;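 note: modified DeaD lifespan yeast strain shifted to restrictive glucose medium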). As to conditions: OD615, 48 h, at 10 µM, stronger effect = higher value.
Experiment [11] is described as follows: viability gain of MRP-1-high H69AR cells under doxorubicin, pilot screen, MRP-1 activator project, CellTiter-Glo, duplicate (AID 807;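 active = viability increase at or above a cutoff of the median across tested compounds plus 3 SD, cut at about 8.5% in these data, passing the limit was not always enough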;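 note: compound pretreatment 18-22 h then 72 h combined with doxorubicin; 0% = doxorubicin alone and 100% = vehicle without doxorubicin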). As to conditions: H69AR viability with doxorubicin, CellTiter-Glo luminescence; at 10 µM; stronger effect = higher value.
Experiment [12] can be described thus: growth suppression of beta-catenin knockout HCT116, pilot screen, human colon tumor cells (AID 823;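 active = cell viability at or below a set limit in both duplicate runs, the limit being the all-compound median minus 4 SD, cut at about 23% in these data, passing the limit was not always enough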;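 note: 0% = wells killed by 20 µM Hyamine and 100% = untreated DMSO cell wells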). The note with it: CellTiter-Glo, 60 h, at 10 µM, stronger effect = lower value.
Experiment [13] can be described thus: growth suppression of PTEN-deleted HCT116, pilot screen, cell-based, HCT116 clonal line, CellTiter-Glo (AID 824;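 active = viability at or below 27.92% in each of two runs, the all-compound median minus 4 SD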;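 note: 0% = 20 µM Hyamine control and 100% = vehicle cell control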). The note with it: 60 h, at 10 µM, stronger effect = lower value.
Experiment [14] can be described thus: inhibitors of the yeast RAM network, pilot screen, dse1pr::URA3 reporter, 5-FOA selection (AID 869;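 active = inhibition over a set limit, the all-compound mean plus 3 SD, in both replicate runs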;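 note: 0% = DMSO wells with no growth and 100% = 10 µM 1-NA-PP1 with full growth; RAM network block rescues cells from 5-FOA so hits raise OD615 growth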). The note with it: S. cerevisiae dse1pr::URA3 5-FOA growth, OD615, 2 d; at 10 µM; stronger effect = higher value; strain carries analog-sensitive mutant Cbk1 kinase.
The nature of experiment [15]: RAM signaling pathway blockade in yeast – S. cerevisiae, Pdr1DBD-CYC8 efflux-inhibited sensitized strain, primary screen (AID 1298;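 active = RAM network inhibition above 8.4% in each of two replicates, 3 SD over the compound average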;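 note: 0% = DMSO untreated cells without growth and 100% = 10 µM 1-NA-PP1 full growth; higher means more yeast growth rescued from 5-FOA killing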). As to conditions: S. cerevisiae cbk1-as DSE1-URA3 strain, 5-FOA growth OD615, 2 d; at 50 µM; stronger effect = higher value.
The mark [16] stands for this setting: H69AR cells + 2 uM doxorubicin, measured here: viability with 2 uM doxorubicin, stronger effect = lower value.
Where [17] appears, read: H69AR cells, compound alone cytotoxicity.

Each structure is given as a SMILES string. Records with an inconclusive call do not appear. The source made the active and inactive calls.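 Rule for the calls, unless noted: active = Her2 level under about 52% in both replicate screens, with viability over 70% of control (limit read from the data); inconclusive = Her2 under the limit in one screen only, or viability under 70%; inactive = Her2 level above the set limit.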

As to `COc1ccc(S(=O)(=O)Cc2ccc(C(=O)NCCc3ccc(S(N)(=O)=O)cc3)o2)cc1`, the viability was 94.5% in experiment [1]; 94.5% (inactive) in [3]; 91.6% (inactive) in experiment [4]; 91.7% (inactive) in [5]; 79.6% in experiment [6] (setting [16]); 91.7% in experiment [6] (setting [17]). In addition, the values for the viability in experiment [12] and in experiment [13] were 102% (inactive) and 99.1% (inactive), respectively. Also, the Her2 level in [2] is 114% (inactive). Further, the differential viability (reversal) in [6] (H69AR cells + 2 uM doxorubicin) was 12.1% (inactive). Further, the inhibition in experiment [7] is -4.13% (inactive); in [8] it was -2.67% (inactive); in experiment [14], 0.71% (inactive). Besides, the results for the growth inhibition in [9] and in experiment [10] were -0.09% (inactive) and -4.47% (inactive), respectively. Moreover, the viability increase in experiment [11] is 0.71% (inactive). Also, in [15], the RAM network inhibition is 0.1% (inactive).

`O=C(Nc1nnc(-c2ccc(Cl)cc2)o1)C1CCCCC1`: the viability in [1] was 87.5%; in experiment [3], 87.5% (inactive); in [4] it was 67% (inactive); in experiment [5], 69.2% (inactive); in experiment [6] (setting [16]), 86.5%; in experiment [6] (setting [17]) it was 69.2%. In addition, the viability in [12] was 54.2% (inactive); in [13], 58.2% (inactive). Moreover, the Her2 level in experiment [2] is 99% (inactive). Further, the differential viability (reversal) in experiment [6] (H69AR cells + 2 uM doxorubicin) was -17.3% (inactive). Also, the figures for the inhibition in experiment [7], in experiment [8] and in experiment [14] were -7.2% (inactive), -2.33% (inactive) and 1.51% (inactive), respectively. In addition, the growth inhibition is 4.85% (inactive) in [9] and 8.62% (inactive) in experiment [10]. Moreover, in [11], the viability increase was -1.38% (inactive). In addition, in experiment [15], the RAM network inhibition is 1.36% (inactive).

On to `CCOc1cccc(C(=O)N2CCCCC2c2cccnc2)c1` (stereo not given), for which the viability in experiment [1] was 98.5%; in experiment [3] it was 98.5% (inactive); in experiment [4] it was 101% (inactive); in [5] it was 110% (inactive); in experiment [6] (setting [16]), 99.6%; in experiment [6] (setting [17]), 110%. Further, the viability in [12] was 101% (inactive); in [13], 95.2% (inactive). The Her2 level in [2] is 96.5% (inactive). Further, the differential viability (reversal) in [6] (H69AR cells + 2 uM doxorubicin) is 10.3% (inactive). The inhibition is -0.93% (inactive) in experiment [7], -1.13% (inactive) in experiment [8] and 0.635% (inactive) in experiment [14]. For the same compound, the growth inhibition is -4.46% (inactive) in experiment [9] and -2.66% (inactive) in [10]. Moreover, the viability increase in [11] was -1.99% (inactive). Further, the RAM network inhibition in experiment [15] is 1.95% (inactive).

For `C=CCOC(=O)COc1ccc2c(C)c(C)c(=O)oc2c1C`, the viability in [1] was 106%; in experiment [3] it was 106% (inactive); in experiment [4], 97.9% (inactive); in [5], 125% (inactive); in experiment [6] (setting [16]), 106%; in [6] (setting [17]), 125%. Besides, the results for the viability in experiment [12] and in experiment [13] were 101% (inactive) and 95.9% (inactive), respectively. For the same compound, in [2], the Her2 level was 92.5% (inactive). Besides, in experiment [6] (H69AR cells + 2 uM doxorubicin), the differential viability (reversal) is 19.5% (inactive). Moreover, the inhibition in experiment [7] is -0.81% (inactive); in experiment [8] it was -3.49% (inactive); in experiment [14] it was 1% (inactive). The growth inhibition in experiment [9] was -18.3% (inactive); in experiment [10], -15.6% (inactive). Moreover, the viability increase in experiment [11] was 2.23% (inactive). Also, the RAM network inhibition in experiment [15] was 2.98% (inactive).

With `COc1ccc(-c2noc(COc3ccc(Cl)c(C)c3)n2)cc1`, the viability was 91% in experiment [1]; 91% (inactive) in experiment [3]; 99.6% (inactive) in experiment [4]; 88.4% (inactive) in [5]; 83.7% in experiment [6] (setting [16]); 88.4% in experiment [6] (setting [17]). The viability was 101% (inactive) in experiment [12] and 91.5% (inactive) in experiment [13]. The Her2 level in [2] is 115% (inactive). Besides, in experiment [6] (H69AR cells + 2 uM doxorubicin), the differential viability (reversal) is 4.7% (inactive). The inhibition in experiment [7] is -5.07% (inactive); in experiment [8], -7.38% (inactive); in experiment [14], 6.36% (active). For the same compound, the growth inhibition in [9] was -7.56% (inactive); in experiment [10], -29% (inactive). In [11], the viability increase is 0.12% (inactive). The RAM network inhibition in [15] is 8.54% (inactive).

One may read the viability as a read-out of living cells in per cent, often relative to untreated cells. What is called inhibition is the relative decrease from the control value, in per cent.

For the origin of these results see PubChem BioAssay.
